# In PubChem BioAssay AID493011 (Sanford-Burnham Center for Chemical Genomics, 2011):
# Screen size: about 330,000 compounds; about 1,400 (0.42%) were called active.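 Rule for the calls: active = at least 40% inhibition at 20 µM here, with at most 30% in a related deaminase screen; inactive = the rest.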 The full list was thinned out, with actives kept by preference.
# Target: DNA dC->dU-editing enzyme APOBEC-3A (Homo sapiens) (UniProt P31941)
# Assay: APOBEC3A ssDNA deaminase inhibitors, primary screen, selectivity assay for APOBEC3G inhibitor project, biochemical, FAM/TAMRA oligo cleavage fluorescence (AID 493011);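 note: plate controls were A3A with DMSO for no effect and wells lacking A3A enzyme for full effect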
# Conditions: recombinant A3A, FAM/TAMRA ssDNA deamination fluorescence; at 20 µM; stronger effect = higher value
# Chain of DNA dC->dU-editing enzyme APOBEC-3A (Homo sapiens) (P31941 whole entry, looked up): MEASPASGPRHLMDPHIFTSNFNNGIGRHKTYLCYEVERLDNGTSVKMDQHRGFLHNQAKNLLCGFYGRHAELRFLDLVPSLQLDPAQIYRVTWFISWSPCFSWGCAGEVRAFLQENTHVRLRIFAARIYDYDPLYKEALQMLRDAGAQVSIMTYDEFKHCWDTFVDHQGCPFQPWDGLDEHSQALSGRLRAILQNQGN
row,Structure (SMILES),inhibition
1,CCC(C)c1ccc(NC(=S)N2CCCC2)cc1 (stereo not drawn),-3.82% (inactive)
2,Cc1ccc(NC(=O)c2cc([N+](=O)[O-])ccc2Cl)c(O)c1,1.45% (inactive)
3,CCN(CC)c1ccc([N+](=O)[O-])cc1C(=O)O,3.17% (inactive)
4,CC(C)c1c(O)nc(SCCOc2ccc(Cl)cc2)[nH]c1=O,-2.86% (inactive)
5,CSc1nnc(SCc2nc3sc(C(=O)O)c(C)c3c(=O)[nH]2)s1,65.8% (active)
6,Cc1ccc(S(=O)(=O)N2CCCCC2)cc1C(=O)N(C)CC(=O)Nc1cccc(F)c1,4.08% (inactive)
7,CC(C)CCOc1ccc(C(=O)C[N+]2(C)CCOCC2)cc1,83.1% (active)
8,CCN(CC)S(=O)(=O)c1ccc(N2CCOCC2)c(NC(=O)C(C)Oc2ccc(F)cc2)c1 (stereo not drawn),-2.06% (inactive)
9,Cc1cc2c(cc1C)[n+](C)cn2CC(O)COCC1CC=CCC1 (stereo not drawn),46.1% (active)
10,COC(=O)C1=C(C)N(C)C(=S)NC1c1ccccc1 (stereo not drawn),-2.13% (inactive)
11,COc1ccccc1CNC(=O)c1ccc(CS(=O)(=O)c2ccccc2)o1,3.87% (inactive)
12,O=C(CN1C(=O)NC2(CCOc3ccccc32)C1=O)Nc1cccc([N+](=O)[O-])c1 (stereo not drawn),6.58% (inactive)
13,CC[n+]1cc(C)ccc1/C=C/c1ccc(N(C)C)cc1,64.4% (active)
14,NS(=O)(=O)c1cc(C(=O)OCC(=O)NNC(=O)c2ccccc2)ccc1Cl,76% (active)
15,Cc1nn2c(c1-c1ccccc1)N=C(c1ccco1)CC2c1ccccc1 (stereo not drawn),0.496% (inactive)
16,CCN(Cc1ccccc1)C(=O)CN1C(=S)NC(C)(C)CC1C (stereo not drawn),-4.37% (inactive)
17,COC(=O)c1ccc(NC(=O)CSc2nnc(Cc3cccn3C)n2-c2ccc(F)cc2)cc1,-0.405% (inactive)
18,CCCc1nnc(SCC(=O)N2C(C)CCCC2C)n1CC (stereo not drawn),0.831% (inactive)
19,CC(CC(=O)C1C(C)C=CCC1(C)C)NNC(N)=O (stereo not drawn),0.901% (inactive)
20,CCN(Cc1cc2cc(C)ccc2[nH]c1=O)S(=O)(=O)c1ccccc1,-2.49% (inactive)

row,Structure (SMILES),inhibition
1,CCN(C(=O)COc1ccc(C(=O)c2ccccc2)cc1)c1ccccc1,-0.203% (inactive)
2,CN(C)/C=C1\C=C(c2ccccc2)OC1=O,0.636% (inactive)
3,O=C1N/C(=C/c2cccn2-c2ccccc2)C(=O)N1c1cccc(Cl)c1,0.178% (inactive)
4,N#Cc1ncc(C(F)(F)F)cc1Oc1cccnc1,60.4% (active)
5,COc1cc(C)c(Cl)cc1S(=O)(=O)n1ccnc1,-3.09% (inactive)
6,C[n+]1ccc(C(=O)NCc2ccccc2)cc1,77.2% (active)
7,COc1ccc(C(=O)OCC(=O)NC(=O)CCSc2ccccc2)cc1,0.284% (inactive)
8,COc1ccc(C)cc1NC(=O)c1[nH]c(C)c(C(C)=O)c1C,-4.64% (inactive)
9,COc1ccc(C(=O)NNc2cc(C)nc(NNC(=O)c3ccc(OC)cc3)n2)cc1,1.15% (inactive)
10,Cc1ccc(CNC(=O)c2ccc(CS(=O)Cc3cccc(Cl)c3)o2)cc1 (stereo not drawn),-4.67% (inactive)
11,CC(=O)c1ccc(N=C2SCCCN2C(=O)C2CCCCC2)cc1,4.36% (inactive)
12,C[N+](C)(C)CCOP(=O)([O-])OC[C@H](O)CO,-3.05% (inactive)
13,Cc1cccc(OCC(=O)NCCNC(=O)c2cccnc2)c1,-1.26% (inactive)
14,CCN1C(=O)N[C@@H](CCc2ccccc2)C(C(=O)OC)=C1C,-3.29% (inactive)
15,CCOc1ccc(C(=O)NCC(=O)N2CCCCCCC2)cc1OCC,-0.114% (inactive)
16,Cc1ccc(NC(=O)COc2ccc(/C=C3/NC(=O)NC3=O)cc2)cc1,-0.201% (inactive)
17,COc1ccc2[nH]c(=O)c(-c3noc(-c4ccc(F)cc4)n3)cc2c1,70.7% (active)
18,CC(=O)c1cccc(NC(=O)c2cc(C)nn2-c2ccccc2)c1,-0.424% (inactive)
19,CCS(=O)(=O)c1ccc(-c2cccc(NC(=O)c3ccc(Br)o3)c2)nn1,95.4% (active)
20,Cc1cc2c(=O)n(CC(=O)NCC(=O)Nc3ccc(C(C)C)cc3)cnc2s1,-11.2% (inactive)

row,Structure (SMILES),inhibition
1,CCOC(=O)c1ccc(NC(=O)CNC(=O)c2ccco2)cc1,-2.59% (inactive)
2,COc1cc(C(=O)OCC(=O)NC(C)CCc2ccccc2)cc(OC)c1OC (stereo not drawn),-4.8% (inactive)
3,CCCCCCCC[n+]1cccc(C(=O)N2c3c(nc(N)[nH]c3=O)NC(C)C2C)c1 (stereo not drawn),66.2% (active)
4,Cc1ccc(CCCOC(=O)C[N+]2(C)CCCC2)cc1,29.9% (inactive)
5,CC(=O)c1c(C)n(-c2ccc(N(C)C)cc2)c2ccc(OCC(N)=O)cc12,-1.38% (inactive)
6,Cc1cc(C)n2nc(C(=O)Oc3ccc4c(c3)OCO4)nc2n1,0.02% (inactive)
7,C[N+](C)(CCCCCC[N+](C)(C)CCCN1C(=O)c2cccc3cccc(c23)C1=O)CCCN1C(=O)c2cccc3cccc(c23)C1=O,46% (active)
8,Fc1cc(Br)ccc1NC(=S)Nc1cccnc1,-0.709% (inactive)
9,O=C(N/N=C/C=C/c1ccccc1)C1CC1(c1ccccc1)c1ccccc1 (stereo not drawn),1.87% (inactive)
10,COc1cccc(NC(=O)CCNS(=O)(=O)c2ccc3c(c2)oc(=O)n3C)c1,-2.44% (inactive)
11,CCN(CC(=O)N1CCCC1)S(=O)(=O)c1ccc(F)cc1,-1.08% (inactive)
12,CC(/C=C/c1ccco1)=N/NC(=O)C1COc2ccccc2O1 (stereo not drawn),-6.53% (inactive)
13,O=C(c1n[nH]c2c1CCC2)N1CCCC(Nc2cccc(F)c2)C1 (stereo not drawn),-3.42% (inactive)
14,CC(=O)c1ccc(N2CCN(C(=O)c3ccc4nc[nH]c4c3)CC2)cc1,-2.31% (inactive)
15,O=C(COC(=O)C1CCN(S(=O)(=O)c2ccc3c(c2)OCCO3)CC1)Nc1ccccc1OC(F)F,3.88% (inactive)
16,Cc1ccc(/C=C/C(=O)OCC(=O)NCc2ccc(Cl)cc2)o1,1.93% (inactive)
17,CCN(CC(=O)Nc1cc(Cl)ccc1C)C(=O)Cn1c(=O)cnc2ccccc21,10.7% (inactive)
18,Cc1cccc(C(=O)NCC(=O)OCC(=O)N(C)CC(=O)Nc2ccccc2Cl)c1,-1.62% (inactive)
